# From PubChem
# Avidin bead fluor – avidin bead compound fluorescence profile. AID 1775. 220,000 tested, 0.38% active. fluorescence (KMESF) at 10 µM. Avidin beads, compound fluorescence 488/530 nm, flow cytometry; hits give high values; in the data active = fluorescence above about 47
# RGS7-Gao reg – modulates binding of RGS7 to human Galphao. 220,000 tested, 0.35% active. binding response (% of control), % at 10 µM. P09471. Multiplexed bead flow cytometry; actives lie on both sides; in the data active = binding response below about 49% or above about 150%; inconclusive = no clear call, values can overlap the other calls; inactive = in between;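 note: fluorescent Galphao held in activated GDP-AlF4 state binding bead-coupled RGS7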
# RGS4-Gao reg – modulates binding of RGS4 to human Galphao. binding response (% of control), % at 10 µM. AID 1415. P09471. Multiplexed bead flow cytometry; actives lie on both sides. 220,000 tested, 0.33% active; in the data active = binding response below about 49% or above about 150%; inactive = in between;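 note: fluorescent Galphao activated with aluminum fluoride binding bead-coupled RGS4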
# RGS8-Gao reg – regulators of human RGS8-Galphao interaction. multiplexed bead flow cytometry, RGS8-Galphao binding; actives lie on both sides. 220,000 tested, 0.34% active. response (percent of control binding), % at 10 µM; in the data active = response below about 60% or above about 140%; inactive = in between;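 note: Galphao activated as the GDP aluminium fluoride complex binding bead-coupled RGS8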
# RGS16-Gao HTS – regulators of human RGS16-Galphao interaction; bead-based flow cytometry RGS16-Galphao binding, fluorescence; actives lie on both sides; AID 1441; O15492+P09471; 220,000 tested, 0.38% active; binding response (% of control), % at 10 µM;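 note: Galphao activated by GDP with aluminum fluoride before binding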
# Target sequence (O15492 whole entry, looked up): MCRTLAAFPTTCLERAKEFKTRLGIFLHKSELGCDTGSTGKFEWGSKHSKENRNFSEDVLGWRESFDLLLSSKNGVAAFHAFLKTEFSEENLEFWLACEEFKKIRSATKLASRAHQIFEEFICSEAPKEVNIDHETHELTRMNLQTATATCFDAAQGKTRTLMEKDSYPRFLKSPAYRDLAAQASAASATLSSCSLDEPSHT
# Target sequence (P09471 whole entry, looked up): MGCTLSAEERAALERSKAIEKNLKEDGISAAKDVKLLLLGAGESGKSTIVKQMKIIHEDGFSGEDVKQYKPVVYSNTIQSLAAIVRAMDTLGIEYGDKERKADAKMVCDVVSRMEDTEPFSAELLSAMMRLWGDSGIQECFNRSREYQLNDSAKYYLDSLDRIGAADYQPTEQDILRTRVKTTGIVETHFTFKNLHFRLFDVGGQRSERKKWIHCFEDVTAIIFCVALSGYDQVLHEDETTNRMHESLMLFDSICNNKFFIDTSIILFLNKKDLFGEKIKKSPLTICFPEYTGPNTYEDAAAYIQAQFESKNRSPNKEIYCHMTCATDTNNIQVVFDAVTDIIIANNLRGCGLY
# GSH bead fluor – compound fluoresces at 488/530 nm on GSH beads; GSH beads flow cytometry, compound fluorescence 488/530 nm; hits give high values; fluorescence (KMESF) at 10 µM; 190,000 tested, 0.25% active; AID 1776; in the data active = fluorescence above about 89;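 note: glutathione beads carrying GST-tagged Bcl family fusion proteins plus one bare bead set; values are compound well signal with DMSO vehicle wells as background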
# RGS4-Gao HTS – regulators of human RGS4-Galphao interaction. RGS4–Galpha-o binding response, % at 10 µM. AID 1504. shares compounds with RGS16-Gao HTS. 1,600 tested, 99% active. multiplexed bead flow cytometry, RGS–Galpha-o binding;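 note: fluorescently labeled Galpha-o bound to GDP with aluminium fluoride binding biotinylated RGS beads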
# Biotin-avidin – interferes with biotinylated probe binding to avidin beads; 1,700 tested, under 10 active; streptavidin beads, fluorescein-biotin binding, flow cytometry; inhibition, % at 10 µM; shares compounds with RGS16-Gao HTS;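 active = inhibition above 50%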;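 note: median green fluorescence of gated singlet beads compared with DMSO control wells; 0% = DMSO wells and 100% = complete loss of bead fluorescence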
# RGS8-Gao confirm – confirmation of regulators of human RGS8-Galphao interaction | shares compounds with RGS16-Gao HTS | bead-based flow cytometry RGS8-Galphao binding, fluorescence; actives lie on both sides | binding response (% of control), % at 10 µM | 1,700 tested, 3% active; in the data active = binding response below about 72% or above about 130%; inactive = in between;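 note: Galphao activated as GDP AlF4 complex before binding bead RGS8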
# RGS7-Gao single – confirmation of regulators of human RGS7-Galphao interaction. shares compounds with RGS16-Gao HTS. bead-based flow cytometry RGS7-Galphao binding; actives lie on both sides. response (percent of control binding), % at 10 µM. 1,700 tested, 7.8% active. AID 1837; in the data active = response below about 75% or above about 130%; inactive = in between;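 note: fluorescent Galphao activated with GDP and aluminum fluoride binding bead-coupled RGS7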
# RGS16-Gao single – RGS16-Galphao interaction regulation, single point confirmation; AID 1838; response (% of control binding), % at 10 µM; bead-based flow cytometry, RGS16-Galphao binding; actives lie on both sides; 1,700 tested, 4% active; shares compounds with RGS16-Gao HTS; in the data active = response below about 74% or above about 130%; inactive = in between;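 note: Galphao activated as the GDP aluminium fluoride complex binding bead-coupled RGS16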
# RGS4-Gao confirm – RGS4-Galphao interaction regulation, single point confirmation | shares compounds with RGS16-Gao HTS | binding response (% of control), % at 10 µM | 1,700 tested, 4% active | RGS4-Galphao binding, multiplexed bead flow cytometry; actives lie on both sides; in the data active = binding response below about 74% or above about 130%; inactive = in between
# RGS19-Gao single – confirmation of regulators of human RGS19-Galphao interaction. shares compounds with RGS16-Gao HTS. 1,700 tested, 5% active. response (percent of control binding), % at 10 µM. AID 1841. bead-based flow cytometry RGS19-Galphao binding; actives lie on both sides; in the data active = response below about 50% or above about 160%; inactive = in between;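 note: 100% = no compound control and 0% = blank background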
# The depositor's hits bear a star; ? = inconclusive; · = no result given; [ ] = remark or other dose. An excerpt weighted towards active compounds, which were near 1.2% of everything screened. Unless noted, the rule behind the calls is not given here.
SMILES,Avidin bead fluor,RGS7-Gao reg,RGS4-Gao reg,RGS8-Gao reg,RGS16-Gao HTS,GSH bead fluor,RGS4-Gao HTS,Biotin-avidin,RGS8-Gao confirm,RGS7-Gao single,RGS16-Gao single,RGS4-Gao confirm,RGS19-Gao single
CCC(C(=O)c1ccccc1)P(=O)(NN)c1ccccc1 (stereo not drawn),11,?,100,99,101,·,·,·,·,·,·,·,·
Cc1c(Br)c([N+](=O)[O-])nn1CC(=O)N1CCc2ccccc2C1,1,99,97,75,24*,6,97*,-1,102,97,97,100,90
COc1ccc(-n2c(SCC(N)=O)nnc2-c2cccnc2)cc1,·,103,106,·,·,26,·,1,102,101,100,101,96
COCCCn1c(-c2ccc(Cl)cc2)n[nH]c1=S,·,·,·,·,·,33,·,2,99,109,96,101,99
Cc1cc(C(=O)c2cnc(/N=C/N(C)C)s2)c(F)cc1Cl,8,104,102,100,100,13,·,·,·,·,·,·,·
CC1=NN(C(=O)CSCc2ccccc2)C(O)(c2ccc(Cl)cc2)C1 (stereo not drawn),5,49*,57,59*,52,13,57*,0,102,105,104,103,107
O=C(c1cc2n(n1)C(C(F)(F)F)CC(c1ccco1)N2)N1CCN(c2ccccn2)CC1 (stereo not drawn),·,·,·,·,·,46,·,-1,99,99,103,96,119
Cc1ccc(S(=O)(=O)N(Cc2cc3cc4c(cc3[nH]c2=O)OCCO4)CC2CCCO2)cc1 (stereo not drawn),11,101,96,103,98,22,·,·,·,·,·,·,·
N#CC1=C(N)N(c2ncn[nH]2)C2=C(C(=O)CCC2)C1c1ccc(F)cc1 (stereo not drawn),1,102,100,90,69,6,·,·,·,·,·,·,·
Cc1csc(NC(=O)CSc2nnc(CCNC(=O)c3ccc(Cl)c(Cl)c3)n2C)n1,·,·,·,·,·,35,·,-1,100,100,100,102,95
Cc1ccnc(NS(=O)(=O)c2ccc3c(c2)CCO3)c1,8,?,110,106,110,·,·,·,·,·,·,·,·
CC(=O)Nc1cccc(OCC(=O)Nc2ccccc2)c1,20,104,106,104,101,37,·,·,·,·,·,·,·
CC(C)N1CCC(N2CCN(Cc3ccc(C#CC(C)(C)O)s3)CC2CCO)CC1 (stereo not drawn),134*,275*[activator],142,84,98,18,142*,3,100,103,99,100,97
CCc1ccc2c(c1)c(N=NC1=NC(=O)CS1)c(O)n2C,22,106,107,104,101,10,·,·,·,·,·,·,·
c1ccc(Cn2cnc3ccccc32)cc1,8,34*,33*,35*,26,13,·,-1,109,116,113,115,112
O=C(Nc1ccccc1)N1CCCC1,·,·,·,·,·,41,·,2,97,97,98,96,88
CCC(=O)NC(c1ccc(C)cc1)c1cc([N+](=O)[O-])c2cccnc2c1O (stereo not drawn),1,72,68,58*,13,9,68*,0,89,89,85,95,42*
c1ccc(-c2nc(-c3ccco3)n3ccccc23)cc1,-2,0.6*,-6.6*,7.9*,-2.4*,20,·,1,90,87,91,97,83
